Most compounds without a hit are left out; they make up all but 20% or so of the library.
Cycloheximide cs: Cycloheximide Counterscreen for Small Molecule Inhibitors of Shiga Toxin. cell reporter, cycloheximide protein synthesis inhibition counterscreen. 300,000 compounds, 12% hits. max response, %. AID 2314, 2010; in the data active means max response mostly above about 13%, no sharp cut-off; inactive means mostly below about 14%; further: read at 38.3 µM for the half of the compounds with a filed dose; 0% is about no effect
Pf growth 48h: Primary qHTS for delayed death inhibitors of the malarial parasite plastid, 48 hour incubation | P. falciparum luciferase growth in erythrocytes, 48 h | Potency, µM (doses to about 28.7 µM), for the others: at the top dose activity change, negative = inhibition, hits mostly inhibitors | 310,000 compounds, 5.9% hits | AID 504832, 2011; further: potency means the concentration at half of the fitted maximal effect; on the % scale 0 is the no-effect control and ±100 the full control effect
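Here the parasites carry a stable luciferase gene and grow inside erythrocytes in Albumax-based RPMI medium with compound for one erythrocytic cycle. Activity is scored as loss of luminescent signal.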
HCMV inh: qHTS Assay for inhibitors of the human cytomegalovirus (HCMV); AID 1259415, 2018; HFF cells, HCMV-luciferase reporter, 72 h; stronger effect = lower value; activity change, negative = inhibition, % at 57.5 µM; 410,000 compounds, 4.5% hits; in the data active means activity change below about -60%; inconclusive means no clear call, values can overlap the other calls; inactive means above about -39%; further: on the % scale 0 is the no-effect control and ±100 the full control effect
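Human foreskin fibroblasts infected with luciferase-reporter HCMV at MOI 1 PFU/cell, compounds at two doses. Luciferase measured 72 h post infection; normalized to buffer-only basal and Salinomycin (10uM) controls.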
Pf growth 96h: Primary qHTS for delayed death inhibitors of the malarial parasite plastid, 96 hour incubation; P. falciparum luciferase reporter growth, 96 h; Potency, µM (doses to about 28.7 µM), for the others: at the top dose activity change, negative = inhibition, hits mostly inhibitors; 320,000 compounds, 6.9% hits; further: potency means the concentration at half of the fitted maximal effect; on the % scale 0 is the no-effect control and ±100 the full control effect
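Two-generation exposure (96 h) targets delayed-death phenotype. Reporter parasites carrying integrated firefly luciferase, in red cells at 2% hematocrit and 0.05% parasitemia final, kept at 37 C, 5% CO2; luminescence loss indicates inhibition.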
Shiga inhibitor: A qHTS for Small Molecule Inhibitors of Shiga Toxin; inhibition, % at 38.7 µM; 290,000 compounds, 9.2% hits; AID 2315, 2010; Vero cells, Shiga toxin protein synthesis inhibition reporter; in the data active means inhibition mostly above about 28%, no sharp cut-off; inactive means mostly below about 43%; further: 0% is about no effect
An asterisk follows results filed as active. Unless noted, the call rests on the fitted dose curve; in most records, active means well fitted inhibition curve with a large enough effect; inconclusive means small, poorly fitted or top-dose-only effect, or another doubt; inactive means no such curve, though single readings can be large or run the other way.

Screening COc1cc(/C=N/NC(=O)C(Cc2c[nH]c3ccccc23)NC(=O)OCc2ccccc2)cc([N+](=O)[O-])c1O (stereo unspecified) returned Cycloheximide cs 1, Pf growth 48h -4%, HCMV inh -3, Pf growth 96h 2% and Shiga inhibitor 6.
Screening O=[N+]([O-])c1ccc(NN=Cc2cccc([N+](=O)[O-])c2)cc1 returned HCMV inh -11.
`NC(=O)c1csc(-c2ccc(CO)o2)n1` gave HCMV inh -12.
`Cc1ccc(S(=O)(=O)Nc2cc(C(F)(F)F)ccc2N2CCOCC2)c(C)c1` gave Cycloheximide cs -4, Pf growth 48h inconclusive, HCMV inh inconclusive, Pf growth 96h 12µM* and Shiga inhibitor 14.
`O=C(Nc1nc(-c2ccccn2)cs1)c1cc(S(=O)(=O)N2CCOCC2)ccc1F` gave Pf growth 48h 10µM*, HCMV inh 5 and Pf growth 96h 10µM*.
`CC1CN(C(=O)COC(=O)c2ccc(N)c([N+](=O)[O-])c2)CC(C)O1` (stereo unspecified) gave Cycloheximide cs 11, Pf growth 48h 29%, HCMV inh 19, Pf growth 96h 21% and Shiga inhibitor -4.
For COc1ccc(C2=C(C)C(=O)N(Cc3ccc(C(=O)NC(C)c4ccccc4)cc3)S2(=O)=O)cc1 (stereo unspecified) the results were HCMV inh 4.
For CC(=O)N1CCN(Cc2nc3scc(-c4ccccc4)c3c(=O)[nH]2)CC1 the results were Cycloheximide cs -3, Pf growth 48h inconclusive, HCMV inh 12, Pf growth 96h 13µM* and Shiga inhibitor 11.
`S=C(SCc1c(Cl)cccc1Cl)N1CCSCC1` gave HCMV inh 87.
O=C(COC(=O)c1cccc(S(=O)(=O)N2CCCC2)c1)Nc1cccc(Br)c1 was read as HCMV inh 7.
Screening O=C(N/N=C/c1c[nH]c2ccccc12)c1cc(Br)ccc1O returned Cycloheximide cs 18, Pf growth 48h 31%, HCMV inh 19, Pf growth 96h -2% and Shiga inhibitor 29.
For CC(C)N(Cc1nc(-c2ccccc2)no1)C(=O)c1ccc(Cl)cc1 the results were Cycloheximide cs -4, HCMV inh -89*, Pf growth 96h -4% and Shiga inhibitor -44.
For O=C(NCCCn1ccnc1)C1c2ccccc2Oc2ccccc21 the results were Cycloheximide cs -5, Pf growth 48h -25%, HCMV inh -18, Pf growth 96h 10µM* and Shiga inhibitor -5.
For COCCN1CN=C(NS(=O)(=O)c2ccc(C)cc2)NC1 the results were Cycloheximide cs 13, Pf growth 48h -8%, HCMV inh -33, Pf growth 96h -14% and Shiga inhibitor -6.
CCN1CCN(C(=S)Nc2ccc([N+](=O)[O-])cc2)CC1 was read as Cycloheximide cs 21*, Pf growth 48h 19%, HCMV inh 15, Pf growth 96h 12% and Shiga inhibitor 17.
O=C(c1ccc(Cl)cc1)N1CCC(C(=O)N2CCCc3ccccc32)CC1 was read as Cycloheximide cs 1, Pf growth 48h -21%, HCMV inh -5, Pf growth 96h inconclusive and Shiga inhibitor -13.
For COc1ccccc1NC(=O)c1cc(=O)c2ccc(C)c(C)c2o1 the results were HCMV inh -9.
For O=S1(=O)N=C(Nc2nc3c(s2)CCCC3)c2ccccc21 the results were Cycloheximide cs 28*, Pf growth 48h 282%, HCMV inh 55, Pf growth 96h 8% and Shiga inhibitor 57*.
Screening CCCC(C)NC(=O)COc1ccc(S(=O)(=O)c2ccc(OCC(=O)NC(C)CCC)cc2)cc1 (stereo unspecified) returned Cycloheximide cs -6, Pf growth 48h 12µM*, HCMV inh 5, Pf growth 96h inconclusive and Shiga inhibitor 12.
For COc1ccc(-c2csc(Nc3ncccc3C)n2)cc1 the results were Cycloheximide cs -5, Pf growth 48h 101%, HCMV inh 54, Pf growth 96h -27% and Shiga inhibitor -2.
For COc1ccccc1N(C)S(=O)(=O)c1ccc(C(=O)N(C)Cc2ccc(Cl)s2)cc1 the results were Pf growth 48h 12µM*, HCMV inh -22 and Pf growth 96h inconclusive.
`Fc1cc(F)c2nc(Nc3nc4cc5c(cc4s3)OCO5)sc2c1` gave Cycloheximide cs 21*, Pf growth 48h 42%, HCMV inh -25, Pf growth 96h 102% and Shiga inhibitor 26.

Bioassay records deposited in PubChem BioAssay by National Center for Advancing Translational Sciences (NCATS).
